Here are results for 8 molecules from PubChem BioAssay (NCI).

What all share (assay): NCI-60 one-dose screen, 48 h (100 = growth as untreated, 0 = no growth, -100 = all killed)
Common to all, as to details: 10 µM unless noted

In experiment [1] the test system is DU-145 prostate.
Experiment [2] deals with K-562 leukemia.
For experiment [3], the system named is MALME-3M melanoma.
Experiment [4] has as its system MDA-MB-231 breast.
The subject of experiment [5] is RXF 393 renal.
The test system of experiment [6] is SF-268 CNS.
Experiment [7] deals with SF-295 CNS.
For experiment [8], the system named is SF-539 CNS.
Experiment [9] has as its system UACC-257 melanoma.
Experiment [10] has as its system M14 melanoma.
Experiment [11] relates to HCT-15 colon.
In experiment [12] the test system is HT29 colon.
Experiment [13] deals with SNB-75 CNS.
For experiment [14], the system named is SNB-19 CNS.
Experiment [15] concerns U251 CNS.
For experiment [16], the system named is PC-3 prostate.
The test system of experiment [17] is SK-MEL-5 melanoma.
In experiment [18] the test system is UACC-62 melanoma.
Experiment [19] relates to LOX IMVI melanoma.
The test system of experiment [20] is SK-MEL-28 melanoma.

This is part of a sample that, as a whole, favours compounds with a hit. Of some 83,000 tested, about 20% had one in any assay.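 Plates (96-well) were seeded with cells, treated with compound at one concentration, and incubated for 48 hours before percent growth was determined.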 Unmarked numbers belong to inactive results. Activity calls are given as the source filed them. Rule for the calls: active = growth percent below 10; inactive = the rest.

Turning to `O=S(=O)(NCCCNc1nccc(-c2c(-c3ccc(F)c(O)c3)nc3occn23)n1)c1ccc(Cl)cc1`, the growth was 73.5% in [1]; 45.8% in experiment [2]; 5.66% (active) in experiment [3]; 40.4% in experiment [4]; 30.8% in experiment [5]; 66.5% in experiment [6]. Moreover, the growth in experiment [7] is 103%; in experiment [8], 87.5%; in experiment [9] it was 33.8%; in experiment [10], 19.6%; in experiment [11], 73.2%; in experiment [12], 54.4%. Further, the growth in experiment [13] is 95.6%; in [14], 97%; in experiment [15], 94%; in experiment [16] it was 56.8%; in [17], 33.2%; in experiment [18] it was 11.7%. Moreover, the figures for the growth in [19] and in experiment [20] were 36.2% and 30%, respectively.
In the case of `Clc1ccc2c(c1)C(c1c[nH]c3ccccc13)(c1c[nH]c3ccccc13)CCO2`, the growth in [1] was 88%; in experiment [2], 73.1%; in experiment [3], 106%; in experiment [4], 55.5%; in [5], 95.6%; in experiment [6] it was 71.5%. For the same molecule, the growth in experiment [7] was 70%; in experiment [8], 95.4%; in experiment [9] it was 38.1%; in [10], 69%; in [11] it was 87.1%; in experiment [12] it was -46.2% (active). In addition, the growth is 68.4% in [13]; 97.4% in [14]; 46.8% in experiment [15]; 35.3% in [16]; 83.8% in [17]; 57% in experiment [18]. For the same molecule, the growth in [19] was 79.4%; in experiment [20], 95.3%.
On to `CCOC(=O)n1cc(-c2nonc2-c2cn(C(=O)OCC)c3ccc(Br)cc23)c2ccccc21`, for which the growth is 93.9% in [1]; 78% in experiment [2]; 83% in experiment [3]; 74% in experiment [4]; 94.2% in experiment [5]; 82% in experiment [6]. Further, the growth in experiment [7] is 72.4%; in experiment [8] it was 98.4%; in experiment [9] it was 93.6%; in experiment [10] it was 78.8%; in experiment [11], 76.8%; in experiment [12], 76.1%. Moreover, the growth in [13] was 73.1%; in experiment [14], 93.5%; in experiment [15], 89.8%; in experiment [16], 69%; in [17], 82.3%; in experiment [18] it was 58.7%. The growth in experiment [19] was 74.6%; in experiment [20], 100%.
Consider `COc1ccc(C2CC(c3ccc(Nc4nc(Nc5ccccc5)nc(Nc5ccccc5)n4)cc3)=NN2C(C)=O)cc1` (stereo not given), for which the growth was 144% in experiment [1]; 75.2% in experiment [2]; 110% in [3]; 95.5% in experiment [4]; -10.9% (active) in experiment [5]; 139% in experiment [6]. Also, the growth in [7] is 99.5%; in [8], 121%; in experiment [9], 88.4%; in experiment [10], 107%; in experiment [11], 96.9%; in experiment [12] it was 101%. In addition, the growth in experiment [13] is 89.8%; in [14] it was 88.7%; in experiment [15], 88.1%; in experiment [16] it was 86.4%; in experiment [17], 83.5%; in [18], 94.3%. Besides, the growth is 103% in [19] and 109% in experiment [20].
Regarding `CCCCNC(=O)Oc1ccc(/C(=C(/C)Cc2ccc(OC)cc2)c2ccc(OCCN(CC)CC)cc2)cc1`, the growth in experiment [1] is 91.7%; in experiment [2], 3.84% (active); in [3] it was 88.1%; in experiment [4], 88.8%; in [5] it was 81.7%; in experiment [6] it was 86.2%. In addition, the growth in [7] was 86.6%; in experiment [8], 77.8%; in experiment [9] it was 90.7%; in experiment [10] it was 52.1%; in [11], 41%; in experiment [12] it was 6.03% (active). Moreover, the growth in experiment [13] was 69.1%; in [14], 87.7%; in experiment [15] it was 59%; in [16] it was 62.1%; in experiment [17] it was 79.1%; in experiment [18], 84.7%. Also, the growth was 74.9% in [19] and 82.8% in experiment [20].
As to `Oc1c(I)cc(I)cc1CNCc1ccccn1`, the growth in experiment [1] was 49.9%; in experiment [2], 20.9%; in experiment [3], 42.5%; in experiment [4] it was 38.3%; in experiment [5], 70.2%; in experiment [6] it was 36.8%. Besides, the growth in experiment [7] was 25.7%; in experiment [8] it was 20.2%; in experiment [9], 15.4%; in experiment [10], 8.61% (active); in experiment [11] it was 26.8%; in experiment [12], 36.6%. For the same molecule, the growth was 75.6% in [13]; 30.5% in experiment [14]; 15.6% in experiment [15]; 39.5% in experiment [16]; 37.3% in experiment [17]; 19.6% in experiment [18]. Besides, the figures for the growth in [19] and in [20] were 30.2% and 48.6%, respectively.
Turning to `Cc1nc2sc(C(=O)Nc3cccc4ccccc34)c(N)c2cc1C(O)c1ccccc1` (stereo not given), the growth was 5.38% (active) in [1]; 4.79% (active) in [2]; 46.9% in experiment [3]; 17.1% in experiment [4]; 36.2% in experiment [5]; 23.5% in experiment [6]. Further, the growth was 10.2% in [7]; -7.12% (active) in experiment [8]; 51.6% in experiment [9]; 7.59% (active) in experiment [10]; 13.1% in experiment [11]; 10.5% in experiment [12]. The growth in experiment [13] is 68.8%; in experiment [14] it was 26.2%; in [15] it was 1.5% (active); in experiment [16], 14.8%; in [17] it was -53.1% (active); in [18] it was 17.8%. Besides, the growth in [19] is 21.4%; in [20] it was 54.3%.
As to `Cc1cc(=O)oc2cc(OCc3nn4c(Nc5nc6ccccc6s5)c(-c5ccccc5)nc4s3)ccc12`, the growth in experiment [1] was 97.7%; in experiment [2], -59.3% (active); in [3] it was 93.7%; in experiment [4], 83.1%; in experiment [5], 102%; in experiment [6], 86.1%. Further, the growth is 90.2% in experiment [7]; 96.1% in [8]; 93.9% in experiment [9]; 100% in experiment [10]; 91.3% in experiment [11]; 102% in experiment [12]. Moreover, the growth in experiment [13] was 84.4%; in experiment [14] it was 74.7%; in experiment [15] it was 96.7%; in experiment [16] it was 87%; in [17] it was 99.2%; in experiment [18] it was 84.4%. Moreover, the growth was 95.8% in experiment [19] and 102% in experiment [20].
